The values that follow come from PubChem BioAssay AID1814 (Broad Institute, 2009).

About 22,000 (7.3%) of roughly 300,000 compounds were called active. Another 2% or so got no clear call; they are omitted. The full list was thinned out, with actives kept by preference. Values without a mark were called inactive. Cut-off read from the data, not from the text of the source: active = activity score below about -60%; inconclusive = mostly about -28% to -61%; inactive = positive scores.

A short description of the experiment: Activators via SNCA 5'UTR binding, MLPCN (AID 1814). The conditions noted are these: alpha-synuclein 5'UTR reporter, activators screen; hits give low values; tested at 7.5 µM.
As for `O=C(Nc1cccc(O)c1)c1ccc(C(=O)c2ccccc2)o1`, the activity score was -120% (active).

Regarding `Cc1ccc(-c2nn(-c3ccccc3)cc2/C=C2\SC(=S)N(CCCCCC(=O)O)C2=O)o1`, the activity score is -89.9% (active).

Consider `COc1ccccc1Cc1nc(-c2ccc(C)cc2)no1`, for which the activity score was -97.1% (active).

Consider `CCc1ccc(-c2cc(C(=O)NCc3ccco3)c3ccccc3n2)s1`, for which the activity score was -123% (active).

`O=C(O)C1CCN(C(=O)OCc2ccccc2)CC1`: the activity score was -142% (active).

With `O=C(CSCc1ccc(Cl)cc1)N1CCCCC1`, the activity score is -102% (active).

For `COc1cccc(C(=O)Nc2ccc(N3CCN(C(=O)c4ccco4)CC3)cc2)c1`, the activity score is -184% (active).

Turning to `CC(Sc1nc2cc(Cl)ccc2s1)C(=O)Nc1ccc2c(c1)OCO2` (configuration not stated), the activity score is -117% (active).

As for `O=C1c2ccccc2NC(c2ccc(-c3cccc(Cl)c3)o2)N1O` (configuration not stated), the activity score is -145% (active).

In the case of `O=C1c2ccccc2C(=O)c2c1cccc2N1CCN(CCO)CC1`, the activity score was -64.5% (active).

Regarding `COc1ccc(OC)c(Nc2nc(-c3ccc(O)c(O)c3)cs2)c1`, the activity score was -158% (active).

Consider `CN1C2CCC1/C(=C\c1ccccc1Cl)C(=O)/C2=C\c1ccccc1Cl`, for which the activity score was -89% (active).

`Fc1ccc(-c2csc(-c3ccc(C4SCCS4)cc3)n2)cc1F`: the activity score is -125% (active).

As for `CCC(=O)Nc1ccc(-c2ccc(N3CCCCC3)nn2)cc1`, the activity score was -132% (active).

Turning to `Cc1onc(-c2ccccc2Cl)c1C(=O)N(Cc1ccc(N(C)C)cc1)C(C)C`, the activity score was 73.1%.

In the case of `Clc1ccc(Cc2nnc(-c3cccs3)o2)cc1`, the activity score is -116% (active).

Regarding `Cc1csc(NC(=O)C2=COCCO2)n1`, the activity score is -132% (active).

Consider `O=C(Nc1cccc(Cl)c1)OCc1ccccn1`, for which the activity score is -131% (active).

As to `CCc1ccc(NC(=O)Nc2ccncc2)cc1`, the activity score was -76.8% (active).

With `COc1ccc(NC(=O)Nc2cccc3cccnc23)cc1`, the activity score is -211% (active).

As to `O=c1c2ccccc2ncn1/N=C/c1ccccc1`, the activity score was -192% (active).

With `O=C(CCc1ccccc1)Nc1ncc([N+](=O)[O-])s1`, the activity score is -165% (active).

Turning to `O=C(Nc1ccccc1)c1ccc2c(c1)OCO2`, the activity score was -148% (active).

`COc1ccc(C2NC(=O)c3ccccc3N2)cc1` (configuration not stated): the activity score is -70.6% (active).

For the molecule `Oc1ccc(-c2cccc(-c3ccc(O)cc3)c2)cc1`, the activity score was -135% (active).

Consider `COc1ccc(C(=O)Nc2nncs2)c(OC)c1`, for which the activity score is -106% (active).

On to `O=C(CSC1=NCCS1)Nc1nc(-c2ccccc2)cs1`, for which the activity score was -83% (active).

Turning to `COc1ccc(C(=O)NC(=S)NC2CCCCC2)cc1`, the activity score was -137% (active).

Turning to `Cc1cc(NC(=O)CSc2nc3c(cc2C#N)CCCCC3)no1`, the activity score was -104% (active).

As to `Brc1ccccc1C1N=C(c2ccccc2)NO1` (configuration not stated), the activity score was -157% (active).

Regarding `CC(Cc1cccs1)NC(=O)NC1CCCCC1` (configuration not stated), the activity score was -95.9% (active).

In the case of `Cc1cccc(NC(=O)c2cccc(C(F)(F)F)c2)c1`, the activity score is -71.9% (active).

`CC(C)c1ccc(C(=O)NCCCc2ccccc2)cc1`: the activity score is -150% (active).

Turning to `O=C(Nc1ccccc1)Nc1nc2ccccc2s1`, the activity score is -64.8% (active).

For `CC(C)c1ccc(NC(=O)NC2CCCCC2)cc1`, the activity score is -244% (active).

For `CCCc1nnc(NC(=O)c2cccs2)s1`, the activity score was -80.1% (active).

On to `COc1ccc(C2=NOC(COC(=O)c3ccc4ccccc4n3)C2)cc1` (configuration not stated), for which the activity score is -68.4% (active).

For the molecule `S=C(Nc1ccc(Br)cc1Cl)N1CCC2(CC1)OCCO2`, the activity score is -70.7% (active).

With `Cc1ccc(-n2c(C)cc(/C=C(\C#N)C(=O)NCC3CCCO3)c2C)cc1` (configuration not stated), the activity score is -133% (active).

As for `O=C(CSc1ccccc1)Nc1ccc(C(=O)Nc2cccc(O)c2)cc1`, the activity score was -104% (active).

As to `Cc1cc(-c2n[nH]c(=S)n2/N=C/C(Br)=C/c2ccccc2)n[nH]1`, the activity score is -235% (active).

As to `CS(=O)(=O)N1CCc2cc(C(=O)Nc3ccccc3Br)ccc21`, the activity score was -124% (active).

As to `Cc1ccccc1NC(=O)CCOc1ccccc1`, the activity score is -74.9% (active).

Take `O=C(Nc1ccc(OC(F)(F)F)cc1)c1ccc2c(c1)no[n+]2[O-]`: the activity score is -72.3% (active).

Consider `N/C(=N\OC(=O)CC1CCCCC1)c1ccccc1`, for which the activity score is -116% (active).

Take `Cc1ccc(NC(=O)c2cc3ccccc3o2)cc1`: the activity score was -123% (active).

`Cc1ccc(NC(=O)Nc2cccc(C(F)(F)F)c2)nc1`: the activity score was -115% (active).

Turning to `COc1cccc(NC(=O)C(=O)c2cn(CC(=O)N3CCOCC3)c3ccccc23)c1`, the activity score is -77.7% (active).

As to `Cc1oc2c(c1C(=O)N1CCOCC1)C(=O)c1ccccc1C2=O`, the activity score is 101%.

As to `Cc1nnc(N/N=C/c2ccccn2)[nH]c1=O`, the activity score is 117%.

Turning to `O=C(CSc1cccc[n+]1[O-])c1ccc(-c2ccccc2)cc1`, the activity score is -146% (active).

Regarding `CCCCNc1ccc(C(=O)Nc2cccc(C)n2)cc1[N+](=O)[O-]`, the activity score was -102% (active).

As to `COc1ccc(-c2nnc(SCc3cccnc3)o2)cc1`, the activity score was -128% (active).

Take `CCn1ccnc1CN(C)Cc1nc(-c2ccc3c(c2)OCO3)no1`: the activity score is -80.6% (active).

For the molecule `COc1cc(Cl)ccc1OCc1cc(C(=O)N2CC[C@@H]3CCCC[C@H]3C2)no1`, the activity score was -69% (active).

Consider `C/C(=N\Nc1ncc(Cl)cc1Cl)c1ccc(S(=O)(=O)NCc2ccco2)cc1`, for which the activity score is -141% (active).

`Cc1ccc(-c2nc3ccccc3[nH]2)cc1N`: the activity score was -122% (active).

For the molecule `CCOC(=O)c1cnc2[nH]c3ccccc3n2c1=O`, the activity score was -85.9% (active).

For the molecule `Cc1ccc(C(=O)NNC(=O)c2cccs2)cc1`, the activity score was -65.9% (active).

Turning to `COc1ccccc1-c1nnc(SCC(=O)N2CC(C)CC(C)C2)o1` (configuration not stated), the activity score is 45.8%.

For `Nc1nonc1-n1nnc(C(=O)N/N=C/c2cc(Br)ccc2O)c1CSC1=NCCS1`, the activity score is 94.1%.

Consider `Cc1cccc(OCC(=O)Nc2ccccc2F)c1`, for which the activity score was -140% (active).

Take `CCCCOc1ccc(CSC(=N)N)cc1[N+](=O)[O-]`: the activity score is -91.9% (active).

Turning to `COc1cccc(/C=C/c2ccc3ccccc3n2)c1OC(C)=O`, the activity score was 83.1%.

Turning to `COCCCNC(=S)NC(=O)c1ccccc1`, the activity score was -88.8% (active).

As for `Cc1ccc(NC(=O)c2sc3nc(N)c(C#N)cc3c2N)cc1`, the activity score was -133% (active).

On to `Cc1ccc(-n2nc(C)c(/C=N/NC(=O)c3cccs3)c2Cl)cc1`, for which the activity score was -87.3% (active).

For `O=C(Cc1c(F)cccc1Cl)Nc1ncc([N+](=O)[O-])s1`, the activity score was -133% (active).

For the molecule `Cc1ccc(NC(=O)C(=O)NCc2ccco2)c(C)c1`, the activity score is -101% (active).

Regarding `COc1ccc2nc(Nc3nc(-c4cc5ccccc5oc4=O)cs3)sc2c1`, the activity score is -131% (active).

As for `O=C1N=C(N2CCOCC2)S/C1=C\C=C/c1ccccc1`, the activity score was -170% (active).

On to `COC(=O)c1ccc(CSc2ccc3nnc(-c4ccccc4)n3n2)o1`, for which the activity score was 53.7%.

On to `COc1cccc(/C=N/NC(=O)c2[nH]nc3c2CCc2ccccc2-3)c1O`, for which the activity score was 76.4%.

On to `Nc1ccc(C(=O)Nc2ccccc2N)cc1`, for which the activity score was -714% (active).

On to `CCCCSc1nc2ccccc2[nH]1`, for which the activity score was -86.8% (active).

Regarding `O=C(Nc1ccn(Cc2ccccc2)n1)c1cccc(F)c1`, the activity score was -95.8% (active).

With `CSCCNC(=O)c1ccc2nc(Cc3ccccc3F)oc2c1`, the activity score is -130% (active).

Consider `CCOc1ccc2[nH]c3nc(SCC(=O)NC4CCCC4)nnc3c2c1`, for which the activity score is -73.1% (active).

On to `O=C(O)c1cccc(N=NN2CCCCCC2)c1`, for which the activity score is -74.8% (active).

For the molecule `O=C(NC1CCCC1)c1cc(-c2ccccc2)on1`, the activity score is -324% (active).

For `C=CCNC(=O)c1ccc2c3n(nc2c1)-c1ccc(C)cc1CO3`, the activity score was -197% (active).

For `O=C(Cc1ccc(F)cc1)N/N=C/c1ccc2c(c1)OCO2`, the activity score was -93.4% (active).

Take `CCOc1ccc(Nc2oc(Cc3ccccc3)nc2C#N)cc1`: the activity score was -109% (active).

Consider `Cc1cc(=O)n2[nH]c(-c3cccc(Cl)c3)cc2n1`, for which the activity score was -79% (active).

On to `Cc1c(C(=O)N2CCCc3ccccc32)oc2ccccc12`, for which the activity score is -96.2% (active).

`S=C(NCCc1ccccc1)N1CCCCC1`: the activity score was -106% (active).

Consider `Cc1ccnc(NC(=O)c2ccoc2C)c1`, for which the activity score is -147% (active).

Consider `CCn1c(/C=C/c2ccc([N+](=O)[O-])o2)nc2ccccc2c1=O`, for which the activity score was -353% (active).

On to `O=C(NC1CCCCC1)c1ccc(-c2ccc(Cl)cc2)o1`, for which the activity score is -150% (active).

For the molecule `Cc1ccc(NC(=O)Nc2ccc3oc(C)nc3c2)cc1`, the activity score was -272% (active).

On to `Cc1cccc(C(=O)Nc2ccc(C(=O)/C=C/c3cccs3)cc2)c1`, for which the activity score is -92.4% (active).

Turning to `CC(C)(C)c1ccc(/C=C/C(=O)Nc2ncccn2)cc1`, the activity score was -155% (active).

`Cc1ccc(N/N=C2\COC(C)(C)CC2=O)cc1`: the activity score was -141% (active).

As to `Nc1scc(-c2ccncc2)c1Cl`, the activity score is -79.4% (active).

Consider `O=C1c2ccccc2S(=O)(=O)c2cc(N3CCN(c4ccccn4)CC3)ccc21`, for which the activity score was -68.6% (active).

Turning to `O=C(CN1C(=O)COc2ccccc21)Nc1ccc(F)cc1`, the activity score is -126% (active).

Take `COc1ccc(C(=O)Cc2cnn(-c3ccccc3)c2)c(O)c1`: the activity score is -147% (active).

Turning to `O=[N+]([O-])c1ccc2c(c1)Nc1nc3ccccc3nc1N2`, the activity score was -94.2% (active).

`Nc1c(C(=O)NCc2ccccc2)sc2nc3c(cc12)C(=O)CCC3`: the activity score was -63.1% (active).

On to `CC(C)CNC(=O)c1cc(-c2ccc(Br)cc2)on1`, for which the activity score is -187% (active).

For the molecule `C=CCNc1cnn(-c2ccc(C)cc2)c(=O)c1Cl`, the activity score is -80.9% (active).

Turning to `Cc1ccc(SCC(=O)Nc2ccc3c(c2)OCCO3)cc1`, the activity score was -96.9% (active).

On to `O=C(Cc1cccs1)NCc1cccc(C(F)(F)F)c1`, for which the activity score is -110% (active).

Turning to `c1ccc(-c2nccc(-c3ccc(-n4cnc5ccccc54)cc3)n2)nc1`, the activity score is -88% (active).

With `C=CCNC(=O)c1cc(-c2ccccc2O)on1`, the activity score was -65.4% (active).

Take `Cc1cccc(NC(=O)COc2ccc(Br)cc2C)n1`: the activity score was -210% (active).

As for `O=C(COc1ccc(Cl)cc1)Nc1ccccc1CO`, the activity score is -81.1% (active).
